From ChEMBL document CHEMBL1961873, “Compounds: GSK PKIS; Assays: Nanosyn kinase panel” (2012)

Legend:
[1] = target: Leukocyte tyrosine kinase receptor (Homo sapiens) (UniProt P29376); settings: at 1 µM;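 further: each value is the mean inhibition of LTK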
[2] = target: Tyrosine-protein kinase Lyn (Homo sapiens) (UniProt P07948); settings: at 0.1 µM
[3] = target: Tyrosine-protein kinase Lyn (Homo sapiens) (UniProt P07948); settings: at 1 µM
[4] = target: Tyrosine-protein kinase Lyn (Homo sapiens) (UniProt P07948); settings: at 0.1 µM; remark: listed apart in the source
[5] = target: Tyrosine-protein kinase Lyn (Homo sapiens) (UniProt P07948); settings: at 1 µM; remark: listed apart in the source
[6] = target: T1, Tyrosine-protein kinase Mer (Homo sapiens) (UniProt Q12866); settings: at 0.1 µM
T1 sequence (whole entry): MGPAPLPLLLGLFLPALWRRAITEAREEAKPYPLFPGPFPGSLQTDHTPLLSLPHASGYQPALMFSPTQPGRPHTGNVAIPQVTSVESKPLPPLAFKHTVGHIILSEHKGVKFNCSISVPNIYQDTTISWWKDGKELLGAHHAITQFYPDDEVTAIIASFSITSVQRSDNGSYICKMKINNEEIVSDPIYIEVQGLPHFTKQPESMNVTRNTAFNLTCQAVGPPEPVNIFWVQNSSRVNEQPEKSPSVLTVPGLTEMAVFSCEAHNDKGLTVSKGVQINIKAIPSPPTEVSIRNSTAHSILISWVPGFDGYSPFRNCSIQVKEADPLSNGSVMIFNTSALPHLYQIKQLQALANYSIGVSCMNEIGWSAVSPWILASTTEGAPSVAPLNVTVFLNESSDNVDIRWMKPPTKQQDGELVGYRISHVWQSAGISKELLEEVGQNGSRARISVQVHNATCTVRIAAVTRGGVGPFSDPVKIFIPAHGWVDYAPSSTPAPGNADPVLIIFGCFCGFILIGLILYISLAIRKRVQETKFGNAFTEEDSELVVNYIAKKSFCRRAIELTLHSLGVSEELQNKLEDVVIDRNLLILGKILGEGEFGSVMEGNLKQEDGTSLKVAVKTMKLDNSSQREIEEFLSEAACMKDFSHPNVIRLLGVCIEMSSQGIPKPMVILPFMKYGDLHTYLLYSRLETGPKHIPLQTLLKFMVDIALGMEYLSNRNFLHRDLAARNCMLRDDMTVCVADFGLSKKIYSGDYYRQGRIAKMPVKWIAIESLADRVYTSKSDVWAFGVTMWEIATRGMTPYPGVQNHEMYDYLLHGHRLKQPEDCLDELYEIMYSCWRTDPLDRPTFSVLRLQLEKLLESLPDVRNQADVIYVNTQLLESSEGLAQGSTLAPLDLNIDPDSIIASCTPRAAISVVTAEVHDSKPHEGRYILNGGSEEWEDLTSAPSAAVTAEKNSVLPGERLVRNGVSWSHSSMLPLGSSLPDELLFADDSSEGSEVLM

[7] = target: T1, Tyrosine-protein kinase Mer (Homo sapiens); settings: at 1 µM
[8] = target: Hepatocyte growth factor receptor (Homo sapiens) (UniProt P08581); settings: at 0.1 µM
Hepatocyte growth factor receptor (Homo sapiens), sequence (P08581 whole entry): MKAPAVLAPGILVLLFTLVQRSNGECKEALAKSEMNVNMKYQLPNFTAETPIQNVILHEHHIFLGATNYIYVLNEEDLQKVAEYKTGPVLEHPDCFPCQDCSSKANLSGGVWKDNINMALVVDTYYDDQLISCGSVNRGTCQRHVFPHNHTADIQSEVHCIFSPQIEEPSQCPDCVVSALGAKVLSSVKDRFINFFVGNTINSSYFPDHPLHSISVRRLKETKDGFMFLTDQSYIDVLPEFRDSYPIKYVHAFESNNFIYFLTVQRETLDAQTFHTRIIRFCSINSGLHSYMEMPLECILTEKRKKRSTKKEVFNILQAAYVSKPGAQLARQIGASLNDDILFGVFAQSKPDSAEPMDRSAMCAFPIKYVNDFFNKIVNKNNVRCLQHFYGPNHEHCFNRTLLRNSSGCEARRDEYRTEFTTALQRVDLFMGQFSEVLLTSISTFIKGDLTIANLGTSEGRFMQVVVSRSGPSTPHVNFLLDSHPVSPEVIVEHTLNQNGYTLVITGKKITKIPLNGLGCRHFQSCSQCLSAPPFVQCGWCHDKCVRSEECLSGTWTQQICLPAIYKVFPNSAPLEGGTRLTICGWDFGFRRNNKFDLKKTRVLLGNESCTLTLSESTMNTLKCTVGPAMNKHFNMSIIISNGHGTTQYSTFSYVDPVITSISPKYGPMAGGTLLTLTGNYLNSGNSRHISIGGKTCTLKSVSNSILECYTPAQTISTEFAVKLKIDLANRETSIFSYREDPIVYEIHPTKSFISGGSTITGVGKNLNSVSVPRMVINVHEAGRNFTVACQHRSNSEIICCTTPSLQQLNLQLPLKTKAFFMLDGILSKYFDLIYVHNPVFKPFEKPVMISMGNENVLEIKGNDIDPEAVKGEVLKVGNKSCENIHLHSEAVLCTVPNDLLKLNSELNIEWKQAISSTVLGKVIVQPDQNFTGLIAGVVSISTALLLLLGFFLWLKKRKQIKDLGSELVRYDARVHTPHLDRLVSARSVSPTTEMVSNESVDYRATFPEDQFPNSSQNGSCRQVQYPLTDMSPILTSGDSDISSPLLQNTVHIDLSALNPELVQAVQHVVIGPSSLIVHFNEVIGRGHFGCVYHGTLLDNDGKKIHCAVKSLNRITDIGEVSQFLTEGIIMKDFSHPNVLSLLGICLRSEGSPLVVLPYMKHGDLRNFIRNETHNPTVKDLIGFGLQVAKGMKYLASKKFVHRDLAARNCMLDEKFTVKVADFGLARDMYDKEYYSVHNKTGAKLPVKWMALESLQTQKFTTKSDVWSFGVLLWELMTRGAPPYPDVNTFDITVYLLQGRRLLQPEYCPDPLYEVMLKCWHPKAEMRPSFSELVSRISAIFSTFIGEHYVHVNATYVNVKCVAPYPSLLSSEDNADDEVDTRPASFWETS

[9] = target: Hepatocyte growth factor receptor (Homo sapiens) (UniProt P08581); settings: at 1 µM
[10] = target: T2, Muscle, skeletal receptor tyrosine-protein kinase (Homo sapiens) (UniProt O15146); settings: at 0.1 µM;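 further: values are mean inhibition of MuSK from the GSK PKIS kinase screening panel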
T2 sequence (whole entry): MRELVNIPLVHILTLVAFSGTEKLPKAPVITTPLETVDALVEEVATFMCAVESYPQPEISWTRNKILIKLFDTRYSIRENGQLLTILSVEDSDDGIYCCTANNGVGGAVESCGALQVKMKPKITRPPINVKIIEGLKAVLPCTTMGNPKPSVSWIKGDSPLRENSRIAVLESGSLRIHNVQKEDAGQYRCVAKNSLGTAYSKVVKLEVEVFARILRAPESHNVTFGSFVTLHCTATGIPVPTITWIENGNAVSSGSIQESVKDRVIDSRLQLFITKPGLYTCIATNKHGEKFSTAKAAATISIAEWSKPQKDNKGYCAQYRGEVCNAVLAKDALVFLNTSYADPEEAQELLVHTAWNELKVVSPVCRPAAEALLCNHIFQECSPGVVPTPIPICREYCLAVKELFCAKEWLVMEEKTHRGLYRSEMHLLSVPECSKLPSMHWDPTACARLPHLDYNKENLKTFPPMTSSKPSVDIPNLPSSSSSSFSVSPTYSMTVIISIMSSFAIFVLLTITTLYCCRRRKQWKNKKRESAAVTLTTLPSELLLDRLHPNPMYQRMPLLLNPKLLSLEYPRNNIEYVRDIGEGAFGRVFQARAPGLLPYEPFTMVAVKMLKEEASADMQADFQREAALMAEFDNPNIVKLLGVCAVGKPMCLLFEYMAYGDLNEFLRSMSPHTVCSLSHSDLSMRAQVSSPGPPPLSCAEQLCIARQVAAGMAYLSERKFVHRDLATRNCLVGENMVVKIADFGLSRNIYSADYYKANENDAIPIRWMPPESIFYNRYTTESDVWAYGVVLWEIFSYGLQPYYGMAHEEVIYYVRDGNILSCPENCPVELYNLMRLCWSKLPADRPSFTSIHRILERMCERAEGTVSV

Leukocyte tyrosine kinase receptor (Homo sapiens), sequence (P29376 whole entry): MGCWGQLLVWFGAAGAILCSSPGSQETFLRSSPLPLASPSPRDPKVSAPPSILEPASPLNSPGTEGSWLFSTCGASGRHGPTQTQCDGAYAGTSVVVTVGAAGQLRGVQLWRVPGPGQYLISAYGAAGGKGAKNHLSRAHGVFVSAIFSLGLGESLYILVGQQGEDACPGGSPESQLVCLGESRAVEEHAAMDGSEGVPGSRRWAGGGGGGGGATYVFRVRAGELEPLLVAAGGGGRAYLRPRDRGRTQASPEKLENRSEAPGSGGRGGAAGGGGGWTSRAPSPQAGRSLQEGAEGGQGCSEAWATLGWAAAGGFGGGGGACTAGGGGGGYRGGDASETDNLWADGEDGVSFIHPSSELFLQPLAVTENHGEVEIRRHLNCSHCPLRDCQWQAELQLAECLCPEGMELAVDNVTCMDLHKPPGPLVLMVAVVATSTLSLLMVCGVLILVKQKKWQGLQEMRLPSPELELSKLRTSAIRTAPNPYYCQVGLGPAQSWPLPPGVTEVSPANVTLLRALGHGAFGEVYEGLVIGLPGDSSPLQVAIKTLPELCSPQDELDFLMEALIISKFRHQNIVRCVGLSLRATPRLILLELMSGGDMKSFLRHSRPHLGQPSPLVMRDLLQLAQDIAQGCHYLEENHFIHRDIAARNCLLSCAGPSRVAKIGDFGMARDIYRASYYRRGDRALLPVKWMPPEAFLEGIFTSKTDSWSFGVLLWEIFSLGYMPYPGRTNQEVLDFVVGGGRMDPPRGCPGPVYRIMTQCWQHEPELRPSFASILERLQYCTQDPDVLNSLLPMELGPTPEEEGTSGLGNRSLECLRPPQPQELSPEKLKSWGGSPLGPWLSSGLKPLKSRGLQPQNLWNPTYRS
Tyrosine-protein kinase Lyn (Homo sapiens), sequence (P07948 2-512 limits assumed): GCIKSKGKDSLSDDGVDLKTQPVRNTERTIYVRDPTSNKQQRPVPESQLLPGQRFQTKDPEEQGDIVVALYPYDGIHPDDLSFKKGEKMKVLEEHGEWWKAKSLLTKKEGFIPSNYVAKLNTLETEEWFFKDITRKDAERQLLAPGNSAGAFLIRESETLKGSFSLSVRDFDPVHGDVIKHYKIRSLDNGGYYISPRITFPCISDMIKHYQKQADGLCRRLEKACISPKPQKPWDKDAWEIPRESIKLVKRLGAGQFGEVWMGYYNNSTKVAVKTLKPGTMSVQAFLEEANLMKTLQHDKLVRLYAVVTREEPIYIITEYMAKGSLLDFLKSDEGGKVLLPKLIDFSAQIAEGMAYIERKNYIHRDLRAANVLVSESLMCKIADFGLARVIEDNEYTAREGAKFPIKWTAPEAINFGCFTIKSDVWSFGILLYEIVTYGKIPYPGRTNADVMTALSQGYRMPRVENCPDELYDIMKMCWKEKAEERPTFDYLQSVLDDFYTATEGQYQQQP

| Structure (SMILES) | inhibition [1] [%] | inhibition [2] [%] | inhibition [3] [%] | inhibition [4] [%] | inhibition [5] [%] | inhibition [6] [%] | inhibition [7] [%] | inhibition [8] [%] | inhibition [9] [%] | inhibition [10] [%] |
| --- | --- | --- | --- | --- | --- | --- | --- | --- | --- | --- |
| CS(=O)(=O)CCNCc1ccc(-c2ccc3ncnc(Nc4ccc(OCc5cccc(F)c5)c(C(F)(F)F)c4)c3c2)o1 | 3.49 | 6.53 | 6.94 | 3.88 | 4.94 | 1.14 | 0.83 | 7.18 | 3.55 | 3.27 |
| CCn1c(-c2nonc2N)nc2cnc(Oc3cccc(NC(=O)c4ccc(OCCN5CCOCC5)cc4)c3)cc21 | 1.51 | 5.8 | 4.87 | 3.05 | 2.62 | 1.1 | 2.56 | 3.9 | 7.84 | 2.09 |
| CS(=O)(=O)CCNCc1nc(-c2ccc3ncnc(Nc4ccc(F)c(Cl)c4)c3c2)cs1 | 1.99 | 4.29 | 27.3 | 3.57 | 19.4 | 0.48 | 4.95 | 3.54 | 9.65 | 1.59 |
| Cc1ccc(C(=O)NC2CCCCC2)cc1-c1ccc(C(=O)NCC2CC2)cc1 | 0.02 | 2.9 | 2.6 | 1.53 | 0.34 | 1.63 | 3.6 | 4.53 | 5.05 | 6.01 |
| CCCN1CCC(Oc2cc(Nc3nc(Nc4cccc(F)c4C(N)=O)c4cc[nH]c4n3)c(OC)cc2Cl)CC1 | 68.8 | 0 | 2.61 | -0.77 | 1.89 | 0.64 | 2.77 | -1.41 | -2.15 | 3.31 |
| Nc1nc(-c2ccc3c(c2)C(=Cc2cc(Br)c(O)c(Br)c2)C(=O)N3)cs1 | 17.4 | 0.87 | 6.57 | 0.59 | 4.62 | -0.02 | 3.29 | 1.02 | 4.73 | 0.81 |
| COc1ccc(-c2nn3ncccc3c2-c2ccnc(Nc3ccc(Cl)c(C(F)(F)F)c3)n2)cc1 | 2.96 | 2.95 | 7.79 | 2.39 | 7.64 | 0.1 | 0.41 | 7.55 | 4.08 | 2.01 |
| CN(C)c1cc2c(Nc3ccc4nc(Cc5ccccc5)[nH]c4c3)ncnc2cn1 | 3.97 | 9.84 | 32.1 | 7.8 | 28.7 | 1.94 | 8.97 | 0.15 | 5.85 | 2.63 |
| O=C1Nc2ccc(C(=O)c3ccco3)cc2C1=Cc1cc(Cl)c(O)c(Cl)c1 | 44.2 | 5.67 | 18.9 | 2.95 | 16.2 | 1.35 | 4.42 | 2.06 | 15.7 | 4.03 |
| CC1=C(C(=O)Nc2ccc3[nH]ncc3c2)C(c2ccc(Cl)c(Cl)c2)CC(=O)N1 (stereo not given) | 0.02 | 3.35 | 9.96 | 2.18 | 7.24 | 0.79 | 1.25 | -0.1 | 5.85 | 2.88 |
| NC(=O)c1cccc(Nc2nccc(Nc3cccc4[nH]ncc34)n2)c1 | 39 | 58.5 | 91.3 | 52.3 | 88.9 | -0.28 | 8.27 | -1.63 | 4.73 | 1.07 |
| Fc1cccc(COc2ccc(Nc3ncnc4sc(-c5cccs5)cc34)cc2Cl)c1 | 1.68 | 0.57 | 1.59 | 0.13 | 2.6 | 1.5 | 0.96 | -1.35 | -0.09 | -0.17 |
| c1cnn2ncc(-c3ccnc(Nc4ccc5c(c4)OCCO5)n3)c2c1 | 21.9 | 7.12 | 12.7 | 4.02 | 11 | 4.03 | 19.6 | 3.78 | 16.8 | 5.35 |
| COc1cc(C)c(NC(=O)CN(C)C)cc1Nc1nc(Nc2cccc(F)c2C(N)=O)c2cc[nH]c2n1 | 95.6 | 3.5 | 1.33 | 2.46 | -0.14 | 2.47 | 7.53 | 3.32 | -1.66 | 5.47 |
| COc1ccc(-c2ccncc2)cc1C(N)=O | 5.79 | 4.67 | 4.69 | 2.01 | 4.65 | 2.57 | 5.63 | 3.93 | 5.8 | 2.42 |
| CN1CCC(C(=O)Nc2n[nH]c3nnc(-c4ccccc4)cc23)CC1 | 4.51 | 5.18 | 4.72 | 2.24 | 3.51 | 1.95 | 7.11 | 1.78 | 3.43 | 3.93 |
